Test results taken from the supplement of paper PMC6555819.

Tested on: PPARa:RXRa (NR concentration 270 nM, RXRa partner concentration 90 nM)
Assay: PBM binding z-score (relative to random genomic background probes); higher = stronger binding; sequences stand for … in GC…GCGATTGACAGCGTAGAATGAAGG
Method in brief: (§1)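 Binding z-scores take random background probes as their reference. They come from custom Agilent 4×180K protein-binding microarrays incubated 1 h with ligand-free nuclear receptor dimers, with antibodies against each partner (one per run) detecting binding. Scanned fluorescence was regression-normalized.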

| Sequence | PBM binding z-score |
| --- | --- |
| CCGAGTAGGTTACGAGGGGGCAGTCAGTGCGAAT | 3.14 |
| CAGAGTAGGTTACGAGGGGGCATTCAGTGCGAAT | 3.54 |
| TCGAGTAGGATACGGGGGCATTCAGGGATGAAGA | 2.35 |
| CCGAGTAGGTTACGAGGAGGCATTCAGTGCGAAT | 1.26 |
| CTATGTAGGTTAAGGGGGTCATTCATTTTGAAAG | 5.9 |
| CCGAGTAGGTTACGAGGGGGCATTCTGTGCGAAT | 3.38 |
| TCGAGTATGTTACGGGGGCATTCAGGGATGAAGA | 2.9 |
| TCGAGTAGGTTACGGGGGCATTCTGGGATGAAGA | 4.23 |
| CTATGAAGGTTAAGGGGGTCATTCAGTTTGAAAG | 5.65 |
| CCGAGTAGGTTACGTGGGGGCATTCAGTGCGAAT | 3.6 |
| CCGAGTAGGTTACGAGGGGGCATTGAGTGCGAAT | 3.55 |
| CCGAGTAGGTTACGAGGGGGCACTCAGTGCGAAT | 3.35 |
| TCGAGTAGGTTACGGGGGCCTTCAGGGATGAAGA | 2.99 |
| TCGAGTAGGTTACGCGGGCATTCAGGGATGAAGA | 1.49 |
| TCGAGTAGGTTACGGGGTCATTCAGGGATGAAGA | 6.21 |
| CTATGTAGGTTCAGGGGGTCATTCAGTTTGAAAG | 5.86 |
| TCGAGTAGGTTACGGGGGCTTTCAGGGATGAAGA | 3.23 |

Tested on: PPARg:RXRa (NR concentration 180 nM, RXRa partner concentration 90 nM)
Assay: as above
Method in brief: as §1

| Sequence | PBM binding z-score |
| --- | --- |
| CTATGTAGGTTAAGGGGGTCATTCAGTTTGAAAG | 9 |
| CCGAGTAGGTTACGAGGGGGCATGCAGTGCGAAT | 2.46 |
| TCGAGCAGGTTACGGGGGCATTCAGGGATGAAGA | 4.31 |
| CTATGTAGGTTAAGGGGGCCATTCAGTTTGAAAG | 7 |
| TCGGGTAGGTTACGGGGGCATTCAGGGATGAAGA | 5.73 |
| CTATGTAGGTTAAGGGGGTCTTTCAGTTTGAAAG | 7.24 |
| CTGTGTAGGTTAAGGGGGTCATTCAGTTTGAAAG | 6.19 |
| CTATGTAGATTAAGGGGGTCATTCAGTTTGAAAG | 4.29 |
| CCGAGTAGGTTACGAGGGGGTATTCAGTGCGAAT | 1.8 |
| TCGAGTAGGTTAAGGGGGCATTCAGGGATGAAGA | 5.19 |
| CCGATTAGGTTACGAGGGGGCATTCAGTGCGAAT | 1.45 |
| CTATGTAGGTTAAGCGGGTCATTCAGTTTGAAAG | 5.97 |
| CTATGTAGGTTAAGGGGGTCATGCAGTTTGAAAG | 9.11 |
| CTATGTAGGTTAAGGGGGGCATTCAGTTTGAAAG | 8.88 |
| CTATGTAGGTTAAAGGGGTCATTCAGTTTGAAAG | 9.57 |
| CCGAGTAGGTCACGAGGGGGCATTCAGTGCGAAT | 7.8 |
| TCGAGTAGGTTATGGGGGCATTCAGGGATGAAGA | 4.86 |
| CTGAGTAGGTTACGAGGGGGCATTCAGTGCGAAT | 4.46 |
| TCGAGTAGGTTACGGGGGCATTCCGGGATGAAGA | 5.89 |
| CCGAGTAGGTTAAGAGGGGGCATTCAGTGCGAAT | 1.93 |

| Sequence | PBM binding z-score |
| --- | --- |
| TCGAGTACGTTACGGGGGCATTCAGGGATGAAGA | 0.609 |
| CTATGTAGGTAAAGGGGGTCATTCAGTTTGAAAG | 7.28 |
| CCGAGTAGGTTACGAGGGGGCAGTCAGTGCGAAT | 2.19 |
| CAGAGTAGGTTACGAGGGGGCATTCAGTGCGAAT | 3.69 |
| TCGAGTAGGATACGGGGGCATTCAGGGATGAAGA | 1.24 |
| CCGAGTAGGTTACGAGGAGGCATTCAGTGCGAAT | 0.943 |
| CTATGTAGGTTAAGGGGGTCATTCATTTTGAAAG | 8.6 |
| CCGAGTAGGTTACGAGGGGGCATTCTGTGCGAAT | 2.22 |
| TCGAGTATGTTACGGGGGCATTCAGGGATGAAGA | 1.94 |
| TCGAGTAGGTTACGGGGGCATTCTGGGATGAAGA | 6.17 |
| CTATGAAGGTTAAGGGGGTCATTCAGTTTGAAAG | 5.21 |
| CCGAGTAGGTTACGTGGGGGCATTCAGTGCGAAT | 1.87 |
| CCGAGTAGGTTACGAGGGGGCATTGAGTGCGAAT | 2.61 |
| CCGAGTAGGTTACGAGGGGGCACTCAGTGCGAAT | 2.36 |
| TCGAGTAGGTTACGGGGGCCTTCAGGGATGAAGA | 2.78 |
| TCGAGTAGGTTACGCGGGCATTCAGGGATGAAGA | 1.38 |
| TCGAGTAGGTTACGGGGTCATTCAGGGATGAAGA | 8.14 |
| CTATGTAGGTTCAGGGGGTCATTCAGTTTGAAAG | 5.72 |
| TCGAGTAGGTTACGGGGGCTTTCAGGGATGAAGA | 3.47 |

Tested on: PPARg:RXRa 270nM:90nM, anti-RXR (NR concentration 270 nM, RXRa partner concentration 90 nM)
Assay: as above
Method in brief: as §1

| Sequence | PBM binding z-score |
| --- | --- |
| CTATGTAGGTTAAGGGGGTCATTCAGTTTGAAAG | 7.99 |
| CCGAGTAGGTTACGAGGGGGCATGCAGTGCGAAT | 3.3 |
| TCGAGCAGGTTACGGGGGCATTCAGGGATGAAGA | 4.37 |
| CTATGTAGGTTAAGGGGGCCATTCAGTTTGAAAG | 6.86 |
| TCGGGTAGGTTACGGGGGCATTCAGGGATGAAGA | 5.54 |
| CTATGTAGGTTAAGGGGGTCTTTCAGTTTGAAAG | 7.16 |
| CTGTGTAGGTTAAGGGGGTCATTCAGTTTGAAAG | 6.47 |
| CTATGTAGATTAAGGGGGTCATTCAGTTTGAAAG | 5.06 |
| CCGAGTAGGTTACGAGGGGGTATTCAGTGCGAAT | 3.05 |
| TCGAGTAGGTTAAGGGGGCATTCAGGGATGAAGA | 5.78 |
| CCGATTAGGTTACGAGGGGGCATTCAGTGCGAAT | 2.96 |
| CTATGTAGGTTAAGCGGGTCATTCAGTTTGAAAG | 5.57 |
| CTATGTAGGTTAAGGGGGTCATGCAGTTTGAAAG | 8 |
| CTATGTAGGTTAAGGGGGGCATTCAGTTTGAAAG | 7.37 |
| CTATGTAGGTTAAAGGGGTCATTCAGTTTGAAAG | 8.21 |
| CCGAGTAGGTCACGAGGGGGCATTCAGTGCGAAT | 7.12 |
| TCGAGTAGGTTATGGGGGCATTCAGGGATGAAGA | 4.86 |
| CTGAGTAGGTTACGAGGGGGCATTCAGTGCGAAT | 4.41 |
| TCGAGTAGGTTACGGGGGCATTCCGGGATGAAGA | 5.67 |
| CCGAGTAGGTTAAGAGGGGGCATTCAGTGCGAAT | 3.19 |

| Sequence | PBM binding z-score |
| --- | --- |
| TCGAGTACGTTACGGGGGCATTCAGGGATGAAGA | 1.72 |
| CTATGTAGGTAAAGGGGGTCATTCAGTTTGAAAG | 7.12 |
| CCGAGTAGGTTACGAGGGGGCAGTCAGTGCGAAT | 3.18 |
| CAGAGTAGGTTACGAGGGGGCATTCAGTGCGAAT | 4.37 |
| TCGAGTAGGATACGGGGGCATTCAGGGATGAAGA | 2.72 |
| CCGAGTAGGTTACGAGGAGGCATTCAGTGCGAAT | 1.25 |
| CTATGTAGGTTAAGGGGGTCATTCATTTTGAAAG | 7.7 |
| CCGAGTAGGTTACGAGGGGGCATTCTGTGCGAAT | 3.46 |
| TCGAGTATGTTACGGGGGCATTCAGGGATGAAGA | 3.22 |
| TCGAGTAGGTTACGGGGGCATTCTGGGATGAAGA | 5.55 |
| CTATGAAGGTTAAGGGGGTCATTCAGTTTGAAAG | 6.01 |
| CCGAGTAGGTTACGTGGGGGCATTCAGTGCGAAT | 3.65 |
| CCGAGTAGGTTACGAGGGGGCATTGAGTGCGAAT | 3.24 |
| CCGAGTAGGTTACGAGGGGGCACTCAGTGCGAAT | 3.18 |
| TCGAGTAGGTTACGGGGGCCTTCAGGGATGAAGA | 3.68 |
| TCGAGTAGGTTACGCGGGCATTCAGGGATGAAGA | 1.88 |
| TCGAGTAGGTTACGGGGTCATTCAGGGATGAAGA | 6.68 |
| CTATGTAGGTTCAGGGGGTCATTCAGTTTGAAAG | 6.22 |
| TCGAGTAGGTTACGGGGGCTTTCAGGGATGAAGA | 3.94 |
